In PubChem BioAssay (NCATS) one finds Potency, outcome and max response data, which are given here for 40 molecules.

Inconclusive results are not listed. A number with no mark means an inactive call. Activity calls are given as the source filed them. Calls follow the shape of the dose curve; as a rule, active = well fitted inhibition curve with a large enough effect; inconclusive = small, poorly fitted or top-dose-only effect; inactive = flat fitted curve, though single readings scatter. Starred links: 1 amine or outer side, 2 acyl side, 3 side chain; linkers in the order of their positions; H or OH if unused. Positions of bridges follow the written chain, without caps; N, C: chain ends. Non-standard residues stand in square brackets, D forms with d. Residues, ends and D or L forms follow the SMILES beside them. Chains are numbered I, II in the order given. Actinocin(9to1) = Cc1c2oc3c(C)ccc(C(=O)[*:1])c3nc-2c(C(=O)[*:2])c(N)c1=O; NMeV = CN[CH](C(=O)O)C(C)C; Sar = CNCC(=O)O
% is scaled to controls: 0 for no effect and ±100 for the full control effect; potency is read from the fitted curve at half-maximal effect.

In the assay the test system is HEK293. The assay is described as follows: Cytotoxic Profiling of Annotated Libraries Using Quantitative High-Throughput Screening (AID 1296008). Also: nearly all actives have a fitted effect of over 60% in size. To be noted: Five cell lines viability, CellTiter-Glo ATP luminescence, 48-72 h; max response: active compounds read low. An excerpt: Cell-based phenotypic screening is a commonly used approach to discover biological pathways, novel drug targets, chemical probes and high-quality hit-to-lead molecules. Many hits identified from high-throughput screening campaign are ruled out through a series of follow-up potency, selectivity/specificity, and cytotoxicity assays. Prioritization of molecules with little or no cytotoxicity for a more in-depth downstream evaluation influence the future direction of projects, so cytotoxicity profiling of the screening libraries at early stage is essential for increasing the likelihood of candidate success. […] For the annotated library, we also examined the primary targets and mechanistic pathways regularly associated with cell death. To our knowledge, this is the first study to use high-throughput screening to profile large libraries for cytotoxicity assessment in both normal and cancer cell lines. In summary, the results generated here constitutes a valuable resource for the scientific community and provides insight on identifying cytotoxic compounds with particular mechanisms of action, and prioritizing compounds with suitable cytotoxicity profile for further evaluation.
A pintool (Kalypsys) was used to transfer 23 nL of compound solution to the 1536-well assay plates. After 48 or 72 hr incubation at 37 degree Celsius, 5% CO2 and 95% humidity, 2.5 uL of CellTiter-Glo (Promega) was dispensed into each well using a dispenser (Aspect Automation, St. Paul, MN) with solenoid valves (Lee Valves, Westbrook CT). Plates were left at room temperature for 10 min before imaging the ATP-coupled luminescence using a ViewLux microplate imager (PerkinElmer, Waltham, MA).
In general terms: In ATP-based viability assays light output follows the ATP content of the culture.
As for `C[C@H](NC(=O)C(C#N)=Cc1cccc(Br)n1)c1ccccc1`, the Potency was 4.18 µM (active).
Take `CC[C@@]1([C@@H]2O[C@@H]([C@H]3O[C@@](O)(CO)[C@H](C)C[C@H]3C)C[C@H]2C)CC[C@H]([C@]2(C)CC[C@]3(C[C@H](O)[C@@H](C)[C@@H]([C@@H](C)[C@@H](OC)[C@H](C)C(=O)O)O3)O2)O1`: the Potency is 0.144 µM (active).
In the case of `COC[C@H](NC(=O)c1cnc(C)s1)C(=O)N[C@@H](COC)C(=O)N[C@@H](Cc1ccccc1)C(=O)[C@@]1(C)CO1`, the Potency is 0.148 µM (active).
For the molecule `CC(=O)C1=C(O)C=C2Oc3c(C(C)=O)c(O)c(C)c(O)c3C2(C)C1=O` (stereo not given), the molecule was called inactive.
As to `N#CC(=Cc1ccc(O)c(O)c1)C(=O)NCc1ccccc1`, the max response was -6.05%.
With `COc1cc(C[C@@H](CO)[C@H](CO)Cc2ccc(O)c(OC)c2)ccc1O`, the max response is -2.88%.
`O=C1NC(=O)[C@@H](c2cn3c4c(cccc24)CCC3)[C@H]1c1c[nH]c2ccccc12`: the Potency is 0.662 µM (active).
In the case of `C[C@H](O)[C@@H]1C(=O)N2C(C(=O)O)=C(S[C@@H]3CN[C@H](CNS(N)(=O)=O)C3)[C@@H](C)[C@@H]12`, the max response was 0.869%.
As to `CC(C)Oc1ccc(C(=O)N[C@H](CNC(=O)CN(C)C)Cc2ccc(-c3cn4cccc([C@H](C)O)c4n3)cc2)cc1Cl`, the Potency is 0.372 µM (active).
Regarding `C[C@@]12C(=O)OC(=O)[C@@]1(C)C1CCC2O1`, the Potency was 8.33 µM (active).
In the case of `Cc1cnc(Nc2ccc(N3CCN(C)CC3)cc2)nc1Nc1cccc(S(=O)(=O)NC(C)(C)C)c1`, the Potency is 4.69 µM (active).
Same read-out and setting: then `CC(O)(C#Cc1ccc2c(c1)N(c1nc(N)ncc1Cl)CC2)c1nccs1` (stereo not given), with 26.4 µM (active).
Regarding `C[C@@H]1[C@H](C)CC[C@]2(C(=O)O)CC[C@]3(C)C(=CC[C@@H]4[C@@]5(C)C[C@@H](O)[C@H](O)[C@@](C)(CO)[C@H]5CC[C@]43C)[C@@H]12`, the max response is -10.4%.
Take `N[C@H]1CN(c2c(F)cc3c(=O)c(C(=O)O)cn(C4C[C@@H]4F)c3c2Cl)CC12CC2` (stereo not given in full): the max response was -9.37%.
For `CC[C@H]1OC(=O)[C@H](C)[C@@H](O[C@H]2C[C@@](C)(OC)[C@@H](O)[C@H](C)O2)[C@H](C)[C@@H](O[C@@H]2O[C@H](C)C[C@H](N(C)C)[C@@H]2O)[C@](C)(OC)C[C@@H](C)C(=O)[C@H](C)[C@@H](O)[C@]1(C)O`, the max response is -15.9%.
With `COC(=O)[C@H](CCCN=C(N)N)NS(=O)(=O)c1ccc(C)cc1`, the call was inactive.
For `C[C@H](NCc1ccc(OCc2cccc(F)c2)cc1)C(N)=O`, the Potency is 11.8 µM (active).
In the case of `O=C1NC(O)CCN1[C@@H]1O[C@H](CO)[C@H](O)[C@H]1O` (stereo not given in full), the max response is -3.17%.
Take `O=C(O)C[C@H](O)C[C@H](O)C=Cc1c(C2CC2)nc2ccccc2c1-c1ccc(F)cc1`: the Potency is 9.35 µM (active).
Same read-out and setting: then `C[C@H]1[C@@H](OC(=O)CCC(=O)O)O[C@@H]2O[C@@]3(C)CC[C@@H]4[C@H](C)CC[C@@H]1[C@@]24OO3`, with 2.35 µM (active).
As to `CC[C@H](CC[C@@H](C)[C@H]1CC[C@H]2[C@@H]3CC=C4C[C@@H](O)CC[C@]4(C)[C@@H]3CC[C@]12C)C(C)C`, the max response was -8.75%.
For `CCN(CC)CCNC(=O)c1c(C)[nH]c(C=C2C(=O)Nc3ccc(F)cc32)c1C`, the Potency was 0.27 µM (active).
Consider `O=c1[nH]c(=O)n([C@H]2C[C@@H](O)[C@@H](CO)O2)cc1F`, for which the Potency was 0.0526 µM (active).
As for `COc1ccc(C[C@@H](C)[C@@H](C)Cc2ccc(OC)c(OC)c2)cc1OC`, the Potency is 2.64 µM (active).
The same measure, in the same setting: for `Cc1cc(Nc2ncc3c(n2)N(C)C(=O)N(c2cc(NC(=O)c4cccc(C(F)(F)F)c4)ccc2C)C3)n(C)n1` the value was 0.418 µM (active); for `COc1ccc(S(=O)(=O)Nc2cccnc2Nc2ccc(O)cc2)cc1`, 0.935 µM (active); for `CC[C@]12C=CCN3CC[C@@]4(c5cc([C@@]6(C(=O)OC)C[C@H]7C[C@@H](C(C)(F)F)CN(Cc8c6[nH]c6ccccc86)C7)c(OC)cc5N(C)[C@H]4[C@@](O)(C(=O)OC)[C@H]1OC(C)=O)[C@@H]32`, 0.0083 µM (active).
For `Cc1c2oc3c(C)ccc(C(=O)NC4C(=O)NC(C(C)C)C(=O)N5CCCC5C(=O)N(C)CC(=O)N(C)C(C(C)C)C(=O)OC4C)c3nc-2c(C(=O)NC2C(=O)NC(C(C)C)C(=O)N3CCCC3C(=O)N(C)CC(=O)N(C)C(C(C)C)C(=O)OC2C)c(N)c1=O` (stereo not given) (I: TVP[Sar][NMeV] / II: TVP[Sar][NMeV]; ester I:1-I:C, II:1-II:C; linker I:N-II:N via Actinocin(9to1); configuration not given here), the max response is -93.3%.
As for `CCCNC(=O)[C@H]1O[C@H]1C(=O)N[C@H](C(=O)N1CCC[C@@H]1C(=O)OC)C(C)CC` (stereo not given in full), the Potency was 10.5 µM (active).
The same measure, in the same setting: then `Cn1cc(CNCC2CCN(c3ncc(C(=O)NO)cn3)CC2)c2ccccc21`, with 0.187 µM (active); and `CNC(=O)c1ccc(Nc2cc(Nc3ccccc3S(=O)(=O)C(C)C)c3cc[nH]c3n2)nc1`, with 2.09 µM (active).
The same measure, in the same setting: for `Cn1cc(C2=C(c3c4n(c5ccccc35)CCC(CN)C4)C(=O)NC2=O)c2ccccc21` (stereo not given) the value was 13.2 µM (active).
Regarding `Cc1cc(C(=O)NOCCO)c(Nc2ccc(I)cc2F)n(C)c1=O`, the max response is -3.43%.
Regarding `OC[C@H]1OC(O)C[C@@H](O)[C@H]1O` (stereo not given in full), the call was inactive.
Take `CC(C)(O)Cn1c(NC(=O)c2ccc(-c3cn[nH]c3)s2)nc2cc(CN3CCOCC3)ccc21`: the Potency is 0.526 µM (active).
Take `O=C(O)C(=O)Nc1cccc(C2=NN=N[N]2)c1`: the max response is -1.4%.
With `CC(=O)N[C@@H]1[C@H](O[C@@H]2c3ccc(c(Cl)c3)Oc3cc4cc(c3O[C@H]3O[C@H](CO)[C@@H](O)[C@H](O)[C@H]3NC(=O)CCCCCCCC(C)C)Oc3ccc(cc3Cl)C[C@H]3NC(=O)[C@H](N)c5ccc(O)c(c5)Oc5cc(O)cc(c5)[C@H](NC3=O)C(=O)N[C@H]4C(=O)N[C@H]3C(=O)N[C@@H]2C(=O)N[C@@H](C(=O)O)c2cc(O)cc(O[C@H]4O[C@H](CO)[C@@H](O)[C@H](O)[C@H]4O)c2-c2cc3ccc2O)O[C@H](CO)[C@@H](O)[C@@H]1O`, the molecule was called inactive.
On to `OCC(O)C(O)C(O)CO` (stereo not given), for which the max response was -3.06%.
Same read-out and setting: for `COc1cc(OC)c(NC(=O)Nc2cc(C)on2)cc1Cl` the value was -18.7%; for `C[C@@H](NCc1cc2ccccc2[nH]1)c1cccc2ccccc12`, -2.05%.
